Compound activity: PubChem BioAssay, National Center for Advancing Translational Sciences (NCATS)
An excerpt weighted towards active compounds, which were near 21% of everything screened.
Shiga inhibitor – Shiga toxin inhibition. Vero cells, Shiga toxin protein synthesis inhibition reporter. inhibition, % at 38.7 µM. 290,000 tested, 9.2% active. AID 2315; in the data active = inhibition mostly above about 28%, no sharp cut-off; inactive = mostly below about 43%; also: 0% is about no effect
Cycloheximide cs – affects cycloheximide protein synthesis inhibition readout, counter-screen; cell reporter, cycloheximide protein synthesis inhibition counterscreen; max response, %; 300,000 tested, 12% active; AID 2314; in the data active = max response mostly above about 13%, no sharp cut-off; inactive = mostly below about 14%; also: read at 38.3 µM for the half of the compounds with a filed dose; 0% is about no effect
Pf growth 48h – P. falciparum growth inhibition at 48 hours (one generation) | P. falciparum luciferase growth in erythrocytes, 48 h | Potency, µM (titrated, usually from 28.7 µM), for inactives: at the top dose activity change, negative = inhibition, most hits filed as inhibitors | 310,000 tested, 5.9% active; also: potency is read from the fitted curve at half-maximal effect; % is scaled to controls: 0 for no effect and ±100 for the full control effect
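Luciferase-expressing P. falciparum in infected erythrocytes (2% hematocrit, 0.1% parasitemia final) in RPMI 1640/0.5% Albumax were exposed to compound for 48 hours at 37 C, 5% CO2; growth read as luminescence.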
NS1 inh – influenza NS1 inhibition; Potency, µM (titrated, usually from 46.1 µM), for the others: at the top dose activity, positive = more growth; 270,000 tested, 0.4% active; AID 2326; calls by dose curve; also: potency is read from the fitted curve at half-maximal effect; actives are rising curves; nearly all actives have a fitted effect of over 50% in size
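OD600 was taken as the measure of yeast growth restored by compound in an NS1-expressing S. cerevisiae strain. Cells had been washed out of glucose medium and diluted 1:100 into galactose -URA medium, pH 6.0.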
Pf growth 96h – P. falciparum growth inhibition at 96 hour, primary screen for plastid delayed-death inhibitors; Potency, µM (titrated, usually from 28.7 µM), for the others: at the highest dose activity change, negative = inhibition, hits mostly inhibitors; AID 504834; P. falciparum luciferase reporter growth, 96 h; 320,000 tested, 6.9% active; also: potency is read from the fitted curve at half-maximal effect; % is scaled to controls: 0 for no effect and ±100 for the full control effect
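Luminescence readout: decreased luciferase signal marks inhibited growth of reporter-expressing P. falciparum in infected red cells (2% hematocrit, 0.05% parasitemia final), exposed to compound two generations (96 h, 37 C, 5% CO2).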
An asterisk follows results filed as active; i = inactive; ? = inconclusive; nt = no result given; [ ] = dose if it differs, or a comment. Unless noted, calls follow the shape of the dose curve; as a rule, active = well fitted inhibition curve with a large enough effect; inconclusive = small, poorly fitted or top-dose-only effect, or another doubt; inactive = no such curve, though single readings can be large or run the other way.

SMILES | Shiga inhibitor | Cycloheximide cs | Pf growth 48h | NS1 inh | Pf growth 96h
CCOC(=O)c1nnc(-c2ccccc2)[nH]c1=O | 46 | 13 | 34% | 3% | -31%[1.15 µM]
Cc1ccccc1Cn1cnc2c(oc3ccccc32)c1=O | 41 | 14 | -22% | nt | 26%
COc1ccc2cc(CN(CCc3ccccc3)Cc3nnnn3Cc3ccco3)c(=O)[nH]c2c1 | -15 | -2 | 6.6µM* | -45% | 8%
CCn1c(SCC(=O)N2CCCC2)nc2ccccc21 | 4 | 1 | 22% | nt | 29%
CCOC(=O)c1ccc(NCc2nc3ccccc3[nH]2)cc1 | 73* | 53* | 16% | -10% | 0%
CCNc1nc(OC)nc(Oc2ccc(=O)n(-c3ccccc3)n2)n1 | 5 | 7 | 0.93µM* | 3% | 0%[5.75 µM]
CCOC(=O)CC1C(=O)NCCN1C(=O)Nc1ccc(Cl)cc1 (stereo unspecified) | -1 | 2 | -3% | -3% | 0%
CCOc1ccc(NS(=O)(=O)c2cc(NC(=O)CCS(=O)(=O)c3ccc(C)cc3)ccc2OC)cc1 | -3 | -2 | 2% | 6% | -28%
O=C(Nc1ncc(Cc2ccccc2Cl)s1)C1CCCO1 (stereo unspecified) | 49* | 54* | 408% | -1% | ?
COC(=O)[C@@H](NC(=O)O[C@@H]1C(=O)c2ccc(OC)cc2O[C@H]1c1cccc(C(F)(F)F)c1)C(C)C | 20 | -1 | -27% | 12% | -24%
C=CCOc1ccc(C(c2c(C)n(C)n(-c3ccccc3)c2=O)c2c(C)n(C)n(-c3ccccc3)c2=O)cc1 | 32 | 2 | 12%[0.00184 µM] | -2% | 27%
COc1cc([N+](=O)[O-])c2ncsc2c1 | 6 | -2 | 14% | -6% | 19%
CC(C)(CN1CCCC1)NC(=O)C1CCC(=O)N(CCCN2CCOCC2)C1 (stereo unspecified) | -18 | -2 | 27% | 1% | 15%
Cc1occc1C(=O)Nc1sccc1C(N)=O | 35 | 38* | 42% | -100% | -20%
O=C(O)c1ccc(S(=O)(=O)NCC2CCCCC2)cc1 | 0 | 3 | 16% | 1% | -2%
CCOC(=O)c1c(C)[nH]c(C)c1S(=O)(=O)Nc1ccc(CN2CCCCC2)cc1 | -1 | -2 | ? | -12% | 5.9µM*
CCCN1C(=O)/C(=N\OCC(=O)Nc2ccc(C(C)C)cc2)c2ccccc21 | -8 | 0 | 52% | 28% | 34%
COc1cccc(-n2c(-c3ccco3)nc3nc4ccccc4nc32)c1 | -4 | -3 | 2% | 6% | 3.3µM*
C=C(C)C(=O)OCCO | 5 | -3 | nt | nt | nt
Cc1ccc(-c2nnc(Nc3ccc(O)cc3)c3ccccc23)cc1S(=O)(=O)NCCO | 14 | 11 | ? | -23% | -52%
Cc1nc2ccccc2n1C1CCN(CC(=O)Nc2ccccc2Br)CC1 | -18 | 1 | 12µM* | 2% | -12%
Cc1ccc(C(=O)N2CC=C(c3ccccc3)CC2)o1 | nt | nt | 13µM* | nt | -5%
Cc1ccc(SCc2c(-c3ccccc3)nn(C)c2Cl)cc1 | -1 | -4 | nt | -10% | ?
C/C(=N\NC(=S)NCC(C)(C)C)c1cc(F)cc(F)c1O | 18 | 3 | 0.29µM* | 1% | ?
CC(C)NC(=S)N/N=C1\CCCCC1C1CCCCC1 (stereo unspecified) | 15 | -5 | nt | -13% | 3.3µM*
SMILES | Shiga inhibitor | Cycloheximide cs | Pf growth 48h | NS1 inh | Pf growth 96h
O=c1oc(-c2ccc(Br)o2)nc2ccccc12 | -4 | 2 | 19% | -5% | nt
COc1ccc(NC(=O)c2sc(SCc3ccccc3)nc2N)cc1 | 24 | 22* | -11% | 13% | -13%
CCOC(=O)C1CCN(c2nc3ccccc3nc2C(C#N)C(=O)OC(C)COC)CC1 (stereo unspecified) | -4 | -2 | 8.3µM* | -2% | ?
Cc1cc(C)n(-c2nc3ccccc3c(=O)n2OCc2ccc(F)cc2)n1 | 22 | 18* | ? | -33% | 8.3µM*
O=C(NCC1CCCO1)C1CCCN1C(=O)Nc1ccc(Cl)cc1 (stereo unspecified) | 14 | -3 | 20% | 6% | 37%
Cc1noc(C)c1C(=O)OCC(=O)C12CC3CC(CC(C3)C1)C2 | 4 | 11 | 8% | nt | ?
COc1ccc2c(c1)c(CC(=O)NCc1cc([N+](=O)[O-])ccc1O)c(C)n2C(=O)c1ccc(Cl)cc1 | -18 | -2 | ? | ? | 5.9µM*
CCc1cccc(C)c1NC(=O)C1CCCN(S(C)(=O)=O)C1 (stereo unspecified) | -5 | 0 | 2% | 9% | ?
Cc1cc(C(=O)C(=O)O)c(C)n1-c1ccc(Cl)cc1 | -8 | -3 | -2% | -1% | -5%
Cc1nc(C(C)NC(=O)c2cc(COc3ccc(C)c(C)c3)on2)c(C)s1 (stereo unspecified) | 125* | 41* | -3% | -47% | ?
O=C(c1ncn(Cc2ccccc2)c1C(=O)N1CCc2ccccc2C1)N1CCc2ccccc2C1 | nt | nt | 1.5µM* | nt | ?
COc1ccc(Cc2nc3ccc(C(=O)NCCn4ccnc4C)cc3o2)cc1OC | 13 | 7 | 6% | 3% | -4%
COc1ccc(OC)c(NC(=O)c2ccc(-c3csc(C)n3)cc2)c1 | nt | 16* | ? | -75% | 1%
O=C(C1CC1)N1CCc2cc(Br)cc(S(=O)(=O)N3CCCCCC3)c21 | 4 | -1 | 1.7µM* | -84% | nt
O=C(C1=C[C@@H](c2ccc(Br)cc2)C[C@@H](OCc2ccc(CO)cc2)O1)N1CCN(Cc2ccc3c(c2)OCO3)CC1 | -19 | -2 | ? | -2% | 15µM*
O=C(Nc1ccccc1)/C(=C\c1cccs1)NC(=O)c1ccccc1 | -3 | 3 | 20% | -2% | 1.5µM*
COc1cccc(/C=N/n2c(-c3cccs3)n[nH]c2=S)c1 | -5 | 1 | 19% | -76% | 45%
O=C(O)CN1C(=O)/C(=C\c2cc(Br)ccc2OCc2ccccc2F)SC1=S | 1 | 6 | 1% | 6% | ?
COc1ccc([C@]23Cc4c(ccc5ccccc45)C(O2)C2=C(CC4(CCCCC4)OC2=O)O3)cc1 | i | -1 | 10%[5.75 µM] | 2% | ?
CCCC(O)(c1ccc(Cl)cc1)C(CN1CCOCC1)c1ccc(Cl)cc1 (stereo unspecified) | -8 | -8 | 1.9µM* | 1% | 28%
Cc1csc(NC(=O)C2CCCCN2S(=O)(=O)c2ccccc2)n1 (stereo unspecified) | 26 | 13* | ? | 1% | -1%
COc1ccc(NC(=O)CSc2nnc(Cc3cccn3C)n2-c2ccc(F)cc2)cc1OC | 15 | 6 | ? | ? | ?
COc1cccc(CN(CC(=O)NCc2ccccc2)S(=O)(=O)CCl)c1 | nt | nt | 13% | nt | 42%
COc1ccc(S(=O)(=O)N2CCN(CC(=O)NC3CC3)CC2)cc1 | -5 | -2 | 75% | -3% | ?
CC(O)(P(=O)(O)O)P(=O)(O)O | -3 | -2 | 1% | nt | 6%
Cc1ccc(NC(=O)CN(C)C2CCCCC2)cc1Cl | -1 | 5 | -15% | -18% | ?
CN1C(C(=O)Nc2ccc(OC(F)(F)F)cc2)=CC(c2ccc3c(c2)OCO3)=NS1(=O)=O | 2 | -2 | -6% | 2% | ?
